Data reported in publication PMC4336329 (PLoS ONE, 2015).
In all, about 310,000 compounds went through this assay and about 14,000 (4.5%) showed an effect of 50% or more. The effect is printed as a negative number. The sample as a whole holds a higher share of strong results than the screen did.

Each compound was assayed against human ether-à-go-go-related gene (hERG) potassium channel (human, UniProt Q12809) (assay: primary screen, population patch clamp on CHO cells stably expressing hERG; higher = less effect of the substance).
human ether-à-go-go-related gene (hERG) potassium channel, sequence (Q12809 whole entry, looked up): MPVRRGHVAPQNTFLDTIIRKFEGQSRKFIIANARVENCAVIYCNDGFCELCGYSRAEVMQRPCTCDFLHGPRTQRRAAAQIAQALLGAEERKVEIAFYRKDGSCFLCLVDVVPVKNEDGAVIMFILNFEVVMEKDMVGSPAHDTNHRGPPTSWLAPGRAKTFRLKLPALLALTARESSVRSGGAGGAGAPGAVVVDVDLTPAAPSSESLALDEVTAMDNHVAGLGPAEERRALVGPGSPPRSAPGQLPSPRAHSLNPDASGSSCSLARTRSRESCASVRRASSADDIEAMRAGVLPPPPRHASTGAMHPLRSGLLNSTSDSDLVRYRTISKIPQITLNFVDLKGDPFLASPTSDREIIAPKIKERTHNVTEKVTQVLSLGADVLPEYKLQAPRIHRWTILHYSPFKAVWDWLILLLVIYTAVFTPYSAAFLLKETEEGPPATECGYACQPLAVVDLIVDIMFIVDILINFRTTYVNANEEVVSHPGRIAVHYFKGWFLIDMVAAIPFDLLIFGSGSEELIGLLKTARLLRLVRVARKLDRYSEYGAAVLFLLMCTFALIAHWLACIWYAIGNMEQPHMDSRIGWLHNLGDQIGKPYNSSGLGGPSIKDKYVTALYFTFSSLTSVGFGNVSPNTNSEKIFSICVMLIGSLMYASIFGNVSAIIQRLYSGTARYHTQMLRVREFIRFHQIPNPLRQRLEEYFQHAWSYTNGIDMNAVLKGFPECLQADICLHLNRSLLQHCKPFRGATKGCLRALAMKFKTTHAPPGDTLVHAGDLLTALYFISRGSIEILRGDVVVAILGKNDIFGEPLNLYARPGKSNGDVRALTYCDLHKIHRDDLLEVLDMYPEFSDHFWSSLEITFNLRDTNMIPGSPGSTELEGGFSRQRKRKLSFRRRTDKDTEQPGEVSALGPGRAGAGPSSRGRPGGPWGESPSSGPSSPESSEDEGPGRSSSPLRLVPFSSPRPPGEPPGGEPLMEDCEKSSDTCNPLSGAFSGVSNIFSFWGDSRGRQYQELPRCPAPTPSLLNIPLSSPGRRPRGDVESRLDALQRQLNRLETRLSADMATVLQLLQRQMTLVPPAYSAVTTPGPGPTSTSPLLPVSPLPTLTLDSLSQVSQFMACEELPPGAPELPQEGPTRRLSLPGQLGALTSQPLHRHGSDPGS
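Note: peak tail current of the secondary pulse compared with the same well before compound.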

SMILES | hERG current change (%, negative = inhibition) at 10uM [%]
O=C(Nc1sc2c(c1C(=O)O)CCCCC2)c1ccccc1 | 67.4
CC(=O)N1CCN(c2ccc([N+](=O)[O-])c(NCC3CCCO3)c2)CC1 (stereo not drawn) | -18.3
Cc1ccc(OCCC(=O)NNC(=O)c2nn(C)c(=O)c3ccccc23)cc1 | -33.1
CCOC(=O)Cc1csc(NC(=O)c2ccc3c(c2)OCO3)n1 | -22.8
O=C(NNC(=S)NC(=O)c1ccccc1[N+](=O)[O-])c1ccccc1[N+](=O)[O-] | 15.1
CN(C)c1ccnc2sc3c(=O)n(Cc4ccccc4)cnc3c12 | -51
CCOc1ccc(CN(C)C(=O)CCl)cc1 | -1.2
Cc1cc(C)c(NC(=O)Cn2nnc(C(=O)NCc3cccs3)c2N)c(C)c1 | 20
CC(Nc1nc(N2CCOCC2)nc2ccccc12)c1ccccc1 (stereo not drawn) | -73.8
COC(=O)c1ccc(NC(=O)CN2CCN(CC#N)CC2)cc1.O=C(O)C(=O)O | 3.24
COC(=O)[C@@]12CCCN1[C@H](c1ccc(-c3ccccc3)cc1)[C@H]1C(=O)N(C)C(=O)[C@H]12.O=C(O)C(F)(F)F | -14.2
CN(N)N=Nc1nc2c([nH]1)c(=O)n(C)c(=O)n2C | 0.0258
COc1ccc(Cl)cc1C(=O)C1CCCN(Cc2cnc(C)s2)C1 (stereo not drawn) | -38.1
NS(=O)(=O)c1ccc(CCNC(=O)C2Cc3ccccc3CN2C(=O)c2ccco2)cc1 (stereo not drawn) | 9.39
Cc1ccc(N2CC(C(=O)N3CCC(C(=O)Nc4cccc(Br)c4)CC3)CC2=O)cc1 (stereo not drawn) | -60.1
Cn1nc(C(F)(F)F)c(C#N)c1N1CCN(c2cccc(C(F)(F)F)c2)CC1 | 3.01
COC(=O)C1(C)NC(c2ccc(Cl)cc2)C2C(=O)N(c3ccccc3)C(=O)C21 (stereo not drawn) | -3.27
Cc1cc(NCCCN2CCOCC2)n2ncc(-c3ccccc3)c2n1 | -21
Cc1ccc(-n2c(SCC(=O)NCc3cccs3)nnc2-c2ccoc2C)cc1 | -74.8
CCN1CCc2c(sc(NC(=O)c3ccc(S(=O)(=O)N4CC(C)OC(C)C4)cc3)c2C(N)=O)C1 (stereo not drawn) | -54.5
CC(=O)c1ccc(OC(=O)C2CSC3(C)CCC(=O)N23)cc1 (stereo not drawn) | 12.4
CC1(C)CC(=O)C(C=NCCN2CCN(C3CC(=O)N(c4ccc(Br)cc4)C3=O)CC2)=C(O)C1 (stereo not drawn) | -19.3

SMILES | hERG current change (%, negative = inhibition) at 10uM [%]
Cc1ccc(OCC(O)CN2CCN(CC(O)COc3ccc(C)cc3Cl)CC2)c(Cl)c1 (stereo not drawn) | -24.3
O=C1CCC(=O)N1CC(=O)N1c2ccccc2Sc2ccccc21 | 3.19
O=C1/C(=C\c2ccc(Br)o2)Cc2ccccc21 | 2.56
COc1cc(NC(=O)c2csc(-c3ccncc3)n2)cc(C(=O)Nc2cccc(C(F)(F)F)c2)c1 | -48.7
COc1ccc(C2=CSC3=NCCN23)cc1[N+](=O)[O-] | -26.1
O=C1c2cccnc2C(Nc2ccc(S(=O)(=O)N3CCCCCC3)cc2)N1Cc1ccccc1 (stereo not drawn) | -9.79
CC(C)NC(=O)C1CCN(C2CCN(C(=O)c3scc4c3CCCC4)CC2)CC1 | -1.4
COc1ccc(CCC(=O)Nc2nc3ccccc3[nH]2)cc1 | 14.3
O=C(O)C1C2C=CC(C3CC23)C1C(=O)O (stereo not drawn) | 10.6
CCCc1ccc(S(=O)(=O)N2CCN(C(C)C(=O)NCc3ccc(OC)cc3)CC2)cc1 (stereo not drawn) | -57.4
CCOCCCNS(=O)(=O)c1cc2[nH]c3c(c2cc1C)C(=O)CC(C)(C)C3 | -6.44
COc1ccc(OCC(=O)Nc2ccc(N3CCN(C(=O)c4ccco4)CC3)cc2)cc1 | 0.974
CCOc1ccc(C(=O)N2CCN(c3cnn(-c4ccccc4)c(=O)c3Cl)CC2)cc1 | -77.8
Cc1nn(Cc2c(Cl)cccc2Cl)c(C)c1N | 9.12
CC1(C)CC(=O)C(C=NCCN2CCN(C(=S)Nc3ccc(F)cc3)CC2)=C(O)C1 | -27.8
O=[N+]([O-])c1cc(Cl)cc(/C=N/NC(=S)Nc2ccc(S(=O)(=O)N3CCOCC3)cc2)c1O | 14.3
Cc1c(NC(=O)c2ccc(Cl)nc2)cccc1-c1nc2cccnc2s1 | -48.1
Cc1ccc(CC(=O)N2CC(C)OC(C)C2)cc1 (stereo not drawn) | 9.85
CCN(CC)C(=O)c1ccc(NC(=O)c2cccc(C(F)(F)F)c2)cc1 | 4.47
CC1Sc2ccc(S(=O)(=O)N3CCC(C(=O)N(C)Cc4ccco4)CC3)cc2NC1=O (stereo not drawn) | -24.7
COc1cc(C(C)=O)ccc1OCC(=O)Nc1ccc(C)c(S(=O)(=O)N2CCCCCC2)c1 | -26.3
CC(C)(CNC(=O)c1ccc(-c2ccccc2Cl)o1)N1CCOCC1 | -39.9

SMILES | hERG current change (%, negative = inhibition) at 10uM [%]
Brc1ccccc1OCCCCCN1CCCC1 | -33.9
CCC1Sc2ccc(S(=O)(=O)CCC(=O)NC3CCCCCC3)cc2NC1=O (stereo not drawn) | 16.1
Cc1ccc(C(O)CN2C3=NCCN3c3ccccc32)cc1.Cl (stereo not drawn) | -61.1
CCOC(=O)C1=C(COC(=O)c2ccc(C)s2)NC(=O)NC1C (stereo not drawn) | -5.32
COc1ccc(NC(=S)N(CCCN2CCCC2)Cc2cccs2)cc1 | -48
Cc1ccc(C)c(S(=O)(=O)N2CCN(c3nc(-c4cccnc4)nc4ccccc34)CC2)c1 | 1.45
COc1ccccc1NC(=O)CSc1c2c(nc3ccccc13)CCC2 | -26.3
Oc1ccc[nH+]c1SCc1ccccc1.[Br-] | 12.7
CC1CCN(C(=O)c2ccccc2NS(=O)(=O)c2ccccc2)CC1 | 8.52
Cc1ccc(-n2nc3c(=O)n(CCCC(=O)NCc4cccc(F)c4)nc(C)c3c2C)cc1 | -21.7
CCOc1ccc(NC(=O)C2CCC(C)(C(=O)O)C2(C)C)cc1 (stereo not drawn) | 6.49
O=C(COc1ccc(Br)cc1Br)NC(=O)NC1CCCC1 | 22.3
CC(C)Cc1nc(N2CCN(C(=O)C(C)C)CC2)c(C#N)c2c1CCC2 | -27.2
O=C(Cn1ncc2c(=O)oc3ccccc3c21)N1CCN(c2ccccn2)CC1 | -41
CCC1(c2ccccc2)NC(=O)N(CC(=O)Nc2cc(Cl)ccc2N2CCN(C)CC2)C1=O (stereo not drawn) | -60.8
NC(=O)C1CCN(C(=O)Cc2ccsc2)CC1 | -1.15
C=CCNc1nc(Nc2ccc([N+](=O)[O-])cc2)nc(OC)n1 | -14.1
COc1ccc(-c2cn[nH]c2-c2ccc(OCC(=O)NN)cc2O)cc1 | 17.4
CCCN1CCN(CCCNC(=O)Cn2nc(-c3ccc(Cl)cc3)ccc2=O)CC1 | -50.8
COc1cccc(OCC(=O)N2CCC3(CC2)CC(=O)c2ccccc2O3)c1 | -55.8
C/C(=N\NC(=O)c1nc2ccccn2c1C)c1cccc([N+](=O)[O-])c1 | -23.4
O=C(CC1C(=O)NCCN1Cc1c(F)cccc1Cl)NCCCn1cccn1 (stereo not drawn) | 10.8

SMILES | hERG current change (%, negative = inhibition) at 10uM [%]
COc1ccc(Br)c(C(=O)N2CCN(S(=O)(=O)/C=C/c3ccccc3)CC2)c1 | -58.8
CCN1CCN(CCNC(=O)c2ccc(/C=C3/Sc4ccccc4N(Cc4cccc(C)c4)C3=O)cc2)CC1 | -22
Cc1nnc(SCC(=O)Nc2ccc3c(c2)OCO3)n(N)c1=O | 11.3
C[N+]1(CC(=O)OCCCC2CCCCC2)CCCC1.[I-] | -8.31
O=S(=O)(NNC(=S)NCC1CCCO1)c1cc(Cl)ccc1Cl (stereo not drawn) | 9.42
Cn1c(O)c(/C=C2\C=NN=C2c2ccccc2)sc1=S | 0.793
CCOc1ccc(CN2CCSCC2)cc1 | 2.36
CN(C)c1ccc(/C=C(\C#N)c2ccccn2)cc1 | -6.97
CCOC(=O)c1c(NC(=O)CCN2C(=O)c3ccccc3C2=O)sc(C(=O)OC(C)C)c1C | -4.35
COC(=O)C1=C(c2ccccc2)C[C@@H]2CC[C@H]1N2C(=O)NCCCOC(C)C | 0.331
CC(=O)N1CCOc2ccc(S(=O)(=O)NCCc3ccc(S(N)(=O)=O)cc3)cc21 | 12.2
O=C(c1ccco1)N1CCN(C(=O)c2cc3sccc3n2Cc2ccccc2)CC1 | -55.6
Cc1ccc(-n2c(SCC(=O)NCC3CCCO3)nnc2-c2ccoc2C)cc1 (stereo not drawn) | -55.6
CN(CC(=O)Nc1cccc(F)c1)CC(=O)N(C)CC(=O)Nc1ccccc1Br | -13.7
O=C(c1ccccc1O)N1CCOCC1 | 3.51
CCOC(=O)CC1COCCN1C(=O)c1cc(COc2ccc(F)c(F)c2)on1 (stereo not drawn) | -61.5
Cc1c(C(=O)Nc2c(F)cccc2F)sc2ncnc(N3CCN(c4ccccc4)CC3)c12 | -12.2
CC(=O)Nc1ccc(NC(=O)C2CCCN(c3nnc(-n4cccc4)s3)C2)cc1 (stereo not drawn) | 7.44
COc1ccc(SC[C@H](Cc2ccccc2)N2CCN(CCc3ccccc3)CCC2=O)cc1 | -74.6
CCOc1ccc(C(=O)CCC(=O)N(CC)CC(=O)NCc2cccs2)cc1 | -19.9
COc1ccc(OC)c(CNc2ncc(-c3cccc([N+](=O)[O-])c3)n2C)c1.O=C(O)C(=O)O | -54.8
